# Experimental data: PubChem BioAssay
# Results filed as inconclusive are left out. Activity calls are given as the source filed them. Unless noted, cut-off not given; nearly all actives show AC50 up to about 26 µM.
# Key:
# [1] = growth inhibition of DIPG glioma cells, dose response, cell-based, SU-DIPG-XVII, MIPE5.0, CellTiter-Glo, qHTS (AID 1347060); conditions: SU-DIPG-XVII viability, CellTiter-Glo ATP luminescence;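 on AC50: cells exposed to compound for 48 hours before viability readout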
# [2] = growth inhibition of DIPG glioma cells, dose response, cell-based, SU-DIPG-XIII, MIPE5.0, CellTiter-Glo, qHTS (AID 1347064; cut-off not given, nearly all actives have AC50 up to about 23 µM;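 on AC50: cells exposed to compound for 48 hours before the viability read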); conditions: SU-DIPG-XIII viability, CellTiter-Glo ATP luminescence
# [3] = viability loss in pontine glioma line – cell-based, SU-DIPG-XXV, MIPE5.0, CellTiter-Glo, qHTS, dose response (AID 1347065); conditions: CellTiter-Glo ATP luminescence;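 further: cells exposed to compound for 48 hours before ATP readout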
# [4] = JHH-DIPG-1 glioma cell viability, MIPE5.0 library, CellTiter-Glo luminescence, qHTS (AID 1347067); conditions: JHH-DIPG-1 glioma viability, CellTiter-Glo ATP luminescence;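 further: cells exposed to compound for 48 hours before readout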
# [5] = SU-DIPG-XXV glioma cell viability, MIPE5.0 library, qHTS (AID 1347068; cut-off not given, nearly all actives have IC50 up to about 30 µM;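 on IC50: cells exposed to compound for 48 hours before viability readout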)
# [6] = LFS_MB_P medulloblastoma growth inhibition, cell-based, chromothripsis tumors, cisplatin or BGB combos (AID 1671449; in the data active means inhibition above about 80%;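 further: cells exposed for 96 hours; 0% = vehicle DMSO and 100% = killing by high DMSO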); conditions: LFS_MB_P medulloblastoma cells
# [7] = HDN33 neuroblastoma growth inhibition, cell-based, chromothripsis tumors, cisplatin or BGB combos (AID 1671450; in the data active means inhibition above about 80%;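 further: cells exposed to compound for four days; 0% = vehicle DMSO and 100% = cell killing by high DMSO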); conditions: HDN33 neuroblastoma cells, stronger effect = higher value
# [8] = ICB984 medulloblastoma cell growth inhibition, synergistic combos for chromothripsis tumors, cisplatin or BGB combos (AID 1671451; call rule not given here;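 further: cells exposed for 96 hours before readout; 0% = vehicle DMSO and 100% = killing by high DMSO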); conditions: ICB984 medulloblastoma cells, drug combinations, stronger effect = higher value
# [9] = LFS_MB_1R medulloblastoma cell growth inhibition, synergistic combos for chromothripsis tumors, cisplatin or BGB combos (AID 1671452; in the data active means inhibition above about 80%;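 further: cells exposed for 96 hours before readout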); conditions: LFS_MB_1R medulloblastoma cells, stronger effect = higher value
# [10] = HTB85 osteosarcoma cell growth inhibition, synergistic combos for chromothripsis tumors, BGB or cisplatin IC20 combos (AID 1671453; in the data active means inhibition above about 80%;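 further: cells exposed for 96 hours before readout; 0% = vehicle DMSO and 100% = high DMSO killing control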); conditions: HTB85 osteosarcoma cells, drug combinations, stronger effect = higher value
# [11] = CRL2098 osteosarcoma cell growth inhibition, synergistic combos for chromothripsis tumors, BGB or cisplatin IC20 combos (AID 1671454; in the data active means inhibition above about 80%;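 further: cells exposed for 96 h before readout; 0% = vehicle DMSO and 100% = killing by high DMSO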); conditions: CRL2098 osteosarcoma cells, drug combinations, stronger effect = higher value
# [12] = HD-MB03 medulloblastoma cell growth inhibition, synergistic combos for chromothripsis tumors, BGB or cisplatin IC20 combos (AID 1671455; in the data active means inhibition above about 83%;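 further: 0% = vehicle DMSO and 100% = high DMSO as cytotoxic control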); conditions: HD-MB03 medulloblastoma cells, stronger effect = higher value
# [13] = UWB1.289 ovarian carcinoma cell growth inhibition, synergistic combos for chromothripsis tumors, BGB or cisplatin combos (AID 1671456; in the data active means inhibition above about 80%;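 further: cells exposed to compound for four days; 0% = vehicle DMSO and 100% = killing by high DMSO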); conditions: UWB1.289 ovarian carcinoma cells, stronger effect = higher value
# [14] = MDA-MB-436 breast carcinoma cell growth inhibition, synergistic combos for chromothripsis tumors, BGB or cisplatin combos (AID 1671458; call rule not given here;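 further: cells exposed for 96 hours; 0% = vehicle DMSO and 100% = killing by high DMSO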); conditions: MDA-MB-436 breast carcinoma growth inhibition, drug combinations, stronger effect = higher value
# [15] = growth inhibition of BT084 medulloblastoma cells, cell-based, ICGC_MB145, cisplatin and BGB IC40 combos (AID 1671461; in the data active means inhibition above about 80%;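 further: cells exposed to drugs for 96 hours; 0% = vehicle DMSO and 100% = high DMSO full killing control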); conditions: drug combinations, stronger effect = higher value
# [16] = growth inhibition of RCMB18 medulloblastoma cells, cell-based, cisplatin and BGB IC40 combos (AID 1671462; in the data active means inhibition above about 80%;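 further: cells exposed to compound for four days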); conditions: stronger effect = higher value
# [17] = growth inhibition of CRL1545 osteosarcoma cells, cell-based, cisplatin and BGB IC20 combos (AID 1671464; in the data active means inhibition above about 80%;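 further: cells exposed to compound for 96 hours before readout; 0% = vehicle DMSO and 100% = high DMSO killing control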); conditions: stronger effect = higher value
# [18] = sensitizers of A549 cells to miR-34 induction, primary screen, imaging, A549 dox-inducible miR-34, nuclei and caspase counts (AID 1347080;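 active means compounds whose cell count with miR-34 switched on is under 0.7 times the count with it off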); conditions: A549 miR-34 inducible, Hoechst nuclei count, 48 h
# [19] = survival rescue of mitochondrial mutant cells in low glucose, primary screen, MELAS cybrids, Rieske KO mouse fibroblasts, CellTiter-Glo (AID 1508586;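 active means mean z-score across replicates of 1.96 or higher in either the MELAS or the Rieske mutant cell line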;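 further: z relative to plate mean and SD of compound and empty wells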)
# [20] = at 0.5 µM, stronger effect = higher value
# [21] = measured here: combination with BGB IC20, at 0.005 µM
# [22] = measured here: combination with BGB IC40, at 0.005 µM
# [23] = measured here: combination with BGB IC40, at 0.05 µM
# [24] = measured here: combination with cisplatin, at 0.5 µM, stronger effect = higher value
# [25] = measured here: combination with cisplatin, at 5 µM, stronger effect = higher value
# [26] = measured here: with BGB IC20 combination, at 0.5 µM
# [27] = measured here: with cisplatin IC20 combination, at 0.5 µM
# [28] = measured here: 5 uM single agent, at 5 µM
# [29] = measured here: combination with cisplatin, at 0.5 µM
# [30] = measured here: combination with cisplatin, at 5 µM
# [31] = measured here: with BGB IC20, at 0.5 µM
# [32] = measured here: with BGB IC20, at 5 µM
# [33] = measured here: with cisplatin IC20, at 0.5 µM
# [34] = measured here: with cisplatin IC20, at 5 µM
# [35] = measured here: combination with BGB at IC20, at 0.5 µM
# [36] = measured here: combination with cisplatin at IC20, at 0.5 µM
# [37] = measured here: combo with BGB at IC20, at 0.5 µM
# [38] = measured here: combo with cisplatin at IC20, at 0.5 µM
# [39] = measured here: inhibition with BGB combination, at 0.05 µM
# [40] = measured here: inhibition with cisplatin combination, at 0.05 µM
# [41] = measured here: BGB combination, at 0.5 µM
# [42] = measured here: BGB combination, at 5 µM
# [43] = measured here: cisplatin combination, at 0.5 µM
# [44] = measured here: cisplatin combination, at 5 µM
# [45] = cisplatin combination, at 0.5 µM
# [46] = measured here: BGB IC40 combination 0.05 uM, at 0.05 µM
# [47] = measured here: BGB IC40 combination, at 0.05 µM
# [48] = stronger effect = lower value, cell number ratio, induced over uninduced
# [49] = measured here: relative caspase fold change +Dox/-Dox
# [50] = measured here: total cells with miR-34 induction, stronger effect = lower value
# [51] = measured here: total cells without miR-34 induction
# [52] = MELAS cybrid survival, CellTiter-Glo 48 h, stronger effect = higher value
# [53] = Rieske KO mouse fibroblast survival, CellTiter-Glo 72 h
structure (smiles),measurement,setting,value
N=C1CCCN1Cc1[nH]c(=O)[nH]c(=O)c1Cl,outcome,[1],inactive
same,outcome,[2],inactive
same,outcome,[3],inactive
same,outcome,[4],inactive
same,outcome,[5],inactive
same,inhibition,[6]; [20],-20% (inactive)
same,inhibition,[6]; [21],7.99%
same,inhibition,[6]; [22],-21.4%
same,inhibition,[6]; [23],-6.35%
same,inhibition,[6]; [24],-51.5%
same,inhibition,[6]; [25],0.237%
same,inhibition,"[7]; BGB combo, at 5 µM",-2.48%
same,inhibition,[7]; at 0.5 µM,2.44% (inactive)
same,inhibition,"[7]; cisplatin combo, at 5 µM",22.1%
same,inhibition,[7]; [26],3.45%
same,inhibition,[7]; [27],3.39%
same,inhibition,"[7]; single agent, at 5 µM",-10.2%
same,inhibition,"[8]; BGB IC20 combo, at 0.005 µM",12.8%
same,inhibition,"[8]; BGB IC40 combo, at 0.005 µM",-11.6%
same,inhibition,"[8]; BGB IC40 combo, at 0.05 µM",-8.96%
same,inhibition,[8]; at 0.5 µM,-1.56% (inactive)
same,inhibition,"[8]; cisplatin combo, at 0.05 µM",-12%
same,inhibition,"[8]; cisplatin combo, at 0.5 µM",11.2%
same,inhibition,"[8]; cisplatin combo, at 5 µM",-26.7%
same,inhibition,[8]; [28],-22.7%
same,inhibition,[9]; at 0.5 µM,-12.8% (inactive)
same,inhibition,[9]; [23],8.6%
same,inhibition,[9]; [29],-12.6%
same,inhibition,[9]; [30],-5.77%
same,inhibition,[10]; at 0.5 µM,8.24% (inactive)
same,inhibition,[10]; [31],11.6%
same,inhibition,[10]; [32],59.6%
same,inhibition,[10]; [33],-6.26%
same,inhibition,[10]; [34],-29%
same,inhibition,"[10]; single agent, at 5 µM",-1.22%
same,inhibition,[11]; at 0.5 µM,2.27% (inactive)
same,inhibition,[11]; [35],3.71%
same,inhibition,[11]; [36],0.594%
same,inhibition,[12]; at 0.5 µM,-9.24% (inactive)
same,inhibition,[12]; [37],-10.8%
same,inhibition,[12]; [38],-6.6%
same,inhibition,[13]; at 0.5 µM,19.4% (inactive)
same,inhibition,[13]; [39],-16.6%
same,inhibition,[13]; [40],-2.8%
same,inhibition,[14]; at 0.5 µM,-5.08% (inactive)
same,inhibition,[14]; [41],3%
same,inhibition,[14]; [42],-6.4%
same,inhibition,[14]; [43],-14.7%
same,inhibition,[14]; [44],-27%
same,inhibition,[15]; at 0.5 µM,-23.1% (inactive)
same,inhibition,[15]; [45],-17.8%
same,inhibition,"[15]; cisplatin combination, at 5 µM",-5.35%
same,inhibition,[15]; [46],-15.9%
same,inhibition,"[15]; single agent, at 5 µM",-9.51%
same,inhibition,[16]; at 0.5 µM,3.14% (inactive)
same,inhibition,"[16]; cisplatin combo, at 5 µM",-11.8%
same,inhibition,[16]; [47],22%
same,inhibition,[16]; [29],1.1%
same,inhibition,"[16]; single agent, at 5 µM",-5.54%
same,inhibition,[17]; at 0.5 µM,26.4% (inactive)
same,inhibition,[17]; [26],22.4%
same,inhibition,[17]; [27],26.7%
same,inhibition,"[17]; single agent, at 0.05 µM",12.9%
same,inhibition,"[17]; single agent, at 5 µM",25.1%
CN(CCOc1ccc(C[C@H](Nc2ccccc2C(=O)c2ccccc2)C(=O)O)cc1)c1ccccn1,outcome,[1],inactive
same,outcome,[2],inactive
same,outcome,[3],inactive
same,outcome,[4],inactive
same,outcome,[5],inactive
NC1CCC(N[C@@H]2C[C@H]2c2ccccc2)CC1 (stereo not given in full),outcome,[1],inactive
same,outcome,[2],inactive
same,outcome,[3],inactive
same,outcome,[4],inactive
same,outcome,[5],inactive
same,inhibition,[6]; [20],20.5% (inactive)
same,inhibition,[6]; [21],-7.63%
same,inhibition,[6]; [22],-36.6%
same,inhibition,[6]; [23],-4.73%
same,inhibition,[6]; [24],61.5%
same,inhibition,[6]; [25],-33.8%
same,inhibition,"[7]; BGB combo, at 5 µM",-29.3%
same,inhibition,[7]; at 0.5 µM,-3.39% (inactive)
same,inhibition,"[7]; cisplatin combo, at 5 µM",-5%
same,inhibition,[7]; [26],-15.4%
same,inhibition,[7]; [27],-4.58%
same,inhibition,"[7]; single agent, at 5 µM",-15%
same,inhibition,"[8]; BGB IC20 combo, at 0.005 µM",1.45%
same,inhibition,"[8]; BGB IC40 combo, at 0.005 µM",-40%
same,inhibition,"[8]; BGB IC40 combo, at 0.05 µM",-44.5%
same,inhibition,[8]; at 0.5 µM,-31.6% (inactive)
same,inhibition,"[8]; cisplatin combo, at 0.05 µM",-50.3%
same,inhibition,"[8]; cisplatin combo, at 0.5 µM",-54.9%
same,inhibition,"[8]; cisplatin combo, at 5 µM",-29.9%
same,inhibition,[8]; [28],-0.182%
same,inhibition,[9]; at 0.5 µM,-25.6% (inactive)
same,inhibition,[9]; [23],-43.6%
same,inhibition,[9]; [29],-41.7%
same,inhibition,[9]; [30],-14.7%
same,inhibition,[10]; at 0.5 µM,0.26% (inactive)
same,inhibition,[10]; [31],13%
same,inhibition,[10]; [32],4.36%
same,inhibition,[10]; [33],-8.09%
same,inhibition,[10]; [34],0.769%
same,inhibition,"[10]; single agent, at 5 µM",26.6%
same,inhibition,[11]; at 0.5 µM,-30% (inactive)
same,inhibition,[11]; [35],8.8%
same,inhibition,[11]; [36],-54.3%
same,inhibition,[12]; at 0.5 µM,-7.1% (inactive)
same,inhibition,[12]; [37],-21.2%
same,inhibition,[12]; [38],17.1%
same,inhibition,[13]; at 0.5 µM,-1.76% (inactive)
same,inhibition,[13]; [39],-8.52%
same,inhibition,[13]; [40],-20.9%
same,inhibition,[14]; at 0.5 µM,-9.19% (inactive)
same,inhibition,[14]; [41],-1.28%
same,inhibition,[14]; [42],-16.2%
same,inhibition,[14]; [43],-20.5%
same,inhibition,[14]; [44],-12.9%
same,inhibition,[15]; at 0.5 µM,-8.52% (inactive)
same,inhibition,[15]; [45],-9.89%
same,inhibition,"[15]; cisplatin combination, at 5 µM",-5.53%
same,inhibition,[15]; [46],65.9%
same,inhibition,"[15]; single agent, at 5 µM",3.43%
same,inhibition,[16]; at 0.5 µM,-11.5% (inactive)
same,inhibition,"[16]; cisplatin combo, at 5 µM",-6.41%
same,inhibition,[16]; [47],-13.6%
same,inhibition,[16]; [29],-9.08%
same,inhibition,"[16]; single agent, at 5 µM",-32.3%
same,inhibition,[17]; at 0.5 µM,-40.7% (inactive)
same,inhibition,[17]; [26],-47.5%
same,inhibition,[17]; [27],-37.3%
same,inhibition,"[17]; single agent, at 0.05 µM",-32.5%
same,inhibition,"[17]; single agent, at 5 µM",-26.5%
COc1cccc(-c2cc(F)ccc2C2Cc3nc(N)nc(C)c3C(=O)N2)n1 (stereo not given),AC50,[1],29.5 nM (active)
same,AC50,[2],41.7 nM (active)
same,AC50,[3],29.5 nM (active)
same,AC50,[4],37.2 nM (active)
same,IC50,[5],74.2 nM (active)
same,fold change,[18]; [48],0.968 (inactive)
same,fold change,[18]; [49],0.335
same,cell count,[18]; [50],2200
same,cell count,[18]; [51],2270
same,z-score,[19]; [52],2.51 (active)
same,z-score,[19]; [53],-1.33
CN1CCC(c2c(O)cc(O)c3c(=O)cc(-c4ccccc4Cl)oc23)C1CO (stereo not given),AC50,[1],934 nM (active)
same,AC50,[2],1180 nM (active)
same,AC50,[3],1180 nM (active)
same,AC50,[4],1180 nM (active)
same,IC50,[5],1860 nM (active)
same,fold change,[18]; [48],0.969 (inactive)
same,fold change,[18]; [49],0.481
same,cell count,[18]; [50],1620
same,cell count,[18]; [51],1670
same,z-score,[19]; [52],0.124 (inactive)
same,z-score,[19]; [53],-6.97
